Assay outcomes: PubChem, National Center for Advancing Translational Sciences (NCATS)
KB-V1 cytotox: KB-V1 MDR subline cytotoxicity | KB-V1 MDR cells viability, CellTiter-Glo, 72 h | Potency, µM (series often up to 46.1 µM), most hits filed as cytotoxic | actives 3.4% (n = 400,000); also: nearly all actives have a fitted effect of over 60% in size
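Cytotoxicity via CellTiter-Glo luminescence after 72 h compound exposure at 37 degrees C. Cells: drug-selected KB-V1 line, DMEM phenol-red free plus 10% FBS. Compounds tested at multiple concentrations; normalized data fitted to concentration-effect curves.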
MCF10A rerep: inducers of DNA re-replication in MCF 10A breast cells. MCF 10A DNA re-replication, Hoechst nuclear intensity, 48 h. Potency, µM (top dose mostly 46.1 µM), hits mostly activators. actives 2.9% (n = 350,000). AID 624296; also: nearly all actives have a fitted effect of over 50% in size
SW480 rereplic: induces DNA re-replication in SW480 colon adenocarcinoma cells | SW480 DNA re-replication, Hoechst DNA content imaging, 48 h | Potency, µM (highest dose often 46.1 µM), usual class: activators | actives 1.8% (n = 340,000); also: nearly all actives have a fitted effect of over 55% in size
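Cells (250 per well) received 23 nL compound or DMSO by pin tool and were kept 48 hr at 37 C, 5% CO2. Nuclei were then stained with Hoechst for 40 min and scanned for DNA content.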
HT1080 IDH1KD tx: kills HT-1080 cells with IDH1 knockdown. HT-1080 IDH1 knockdown viability, ATP luminescence, 48 h. Potency, µM (highest dose often 46.1 µM), usual class: cytotoxic. actives 2% (n = 360,000). AID 686971
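CellTiter-Glo luminescence after 48 h compound exposure at 37 degrees C of IDH1-knockdown HT-1080 cells in 5% FBS RPMI. %Activity scaled between DMSO wells and cell-free media wells, with curves fitted and assigned curve classes.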
KB-3-1 tox: KB-3-1 parental cell cytotoxicity | actives 1.4% (n = 400,000) | Potency, µM (highest dose often 46.1 µM), hits mostly cytotoxic | KB-3-1 viability, CellTiter-Glo ATP luminescence, 72 h; also: nearly all actives have a fitted effect of over 60% in size
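KB-3-1 cells, DMEM (no phenol red) + 10% FBS; compound by pin transfer, 72 h, 37 °C. Readout: CellTiter-Glo luminescence after 10 min. Data normalized, curve-fitted.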
HT1080NT lethal: kills 2HG-producing HT-1080-NT fibrosarcoma cells; HT-1080-NT fibrosarcoma viability, CellTiter-Glo ATP luminescence, 48 h; Potency, µM (doses to about 46.1 µM), actives largely listed as cytotoxic; actives 1.6% (n = 360,000); AID 686970;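 also: NT is the 2HG producing partner of a matched IDH1 knockdown line; nearly all actives have a fitted effect of over 55% in size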
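Fibrosarcoma NT cells, 750 per well in 5% FBS RPMI, were exposed to compound for 48 hours. Viability: CellTiter-Glo luminescence.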
Large screens that a line does not name were inactive. Hits are enriched below; roughly 8% of the tested compounds scored in any of these assays. Calls follow the shape of the dose curve; as a rule, active = well fitted curve in the direction sought with a large enough effect; inconclusive = small, poorly fitted or top-dose-only effect, or another doubt; inactive = no such curve, though single readings can be large; an effect the other way counts as inactive or inconclusive.

Cc1ccc2nc3c(cc(C(=O)NCc4ccccc4)c(=N)n3CCCn3ccnc3)c(=O)n2c1	MCF10A rerep 8.2µM, SW480 rereplic 5.2µM
O=C1CCc2cc(NS(=O)(=O)c3ccc(Br)cc3)cc3c2N1CC3	none
C(=N\Nc1nncc2ccccc12)/c1ccccn1	MCF10A rerep inconclusive, SW480 rereplic 2.6µM, HT1080 IDH1KD tx 5.2µM, KB-3-1 tox inconclusive, HT1080NT lethal inconclusive
Cc1ccc(S(=O)(=O)N2CCCCC2)cc1NC(=O)CCOc1ccccc1	KB-V1 cytotox inconclusive
O=C(COc1ccc(Cl)cc1)N1CCN(S(=O)(=O)c2cc(F)ccc2F)CC1	KB-V1 cytotox inconclusive, KB-3-1 tox inconclusive (no result: MCF10A rerep, SW480 rereplic)
CCC(c1nnnn1-c1ccc2c(c1)OCCO2)N1CCN(c2ccccc2)CC1 (configuration not stated)	KB-3-1 tox inconclusive (no result: MCF10A rerep, SW480 rereplic)
COc1ccc(C2SCC(=O)N2CCc2ccc(OC)c(OC)c2)cc1 (configuration not stated)	KB-V1 cytotox inconclusive, MCF10A rerep 0.517µM, SW480 rereplic 10.3µM, HT1080 IDH1KD tx 18.4µM, KB-3-1 tox inconclusive, HT1080NT lethal inconclusive
O=C(Cn1c(NCCCO)nc2ccccc21)c1ccco1	MCF10A rerep 18.4µM, SW480 rereplic inconclusive
COc1ccc(C(=O)OCC(=O)NCCN2C(=O)CSC2=O)cc1	none
CN1CCN(S(=O)(=O)c2ccc3ccccc3c2)CC1	SW480 rereplic inconclusive
Cc1nc(SCC(=O)N2CCOCC2)c2c(C)c(C)sc2n1	none
FC(F)(F)c1nnc(-c2ccccc2)nc1Oc1ccc(Cl)cc1Cl	MCF10A rerep 3.26µM
COc1cc(/C=N/NC(=O)c2cccc([N+](=O)[O-])c2)ccc1OCc1ccccc1	KB-V1 cytotox inconclusive
CSc1ccc(Cn2c(C)c(C(=O)NCc3ccc4c(c3)OCCO4)sc2=O)cc1	KB-V1 cytotox 18µM (no result: MCF10A rerep, SW480 rereplic)
O=C(Nc1cccc(Oc2ccccc2)c1)C1Cc2c(-c3cccc(F)c3)ccnc2O1 (configuration not stated)	none (no result: MCF10A rerep, SW480 rereplic)
Cc1[nH]n(-c2nc(-c3ccc(Cl)cc3)cs2)c(=O)c1N=Nc1ccc(O)cc1	KB-V1 cytotox 14.6µM, MCF10A rerep inconclusive, KB-3-1 tox inconclusive, HT1080NT lethal inconclusive
COc1ccccc1C(=O)Nc1ccc2c(c1)C(=O)NC2=O	KB-3-1 tox inconclusive
COc1ccc(C(O)(CCC(C)C)C(CN2CCOCC2)c2ccc(Cl)cc2)cc1 (configuration not stated)	KB-V1 cytotox 25.9µM, MCF10A rerep inconclusive, SW480 rereplic inconclusive, HT1080 IDH1KD tx inconclusive, KB-3-1 tox inconclusive, HT1080NT lethal inconclusive
O=C(NCc1ccncc1)C(=O)NCC(c1ccco1)N1CCN(c2ccc(F)cc2)CC1 (configuration not stated)	KB-V1 cytotox 2.6µM, KB-3-1 tox inconclusive
CC(=O)Nc1sc(C)c(C)c1C(=O)OCC(=O)Nc1ccccc1	MCF10A rerep inconclusive
Cc1ccc(Nc2nc(-c3ccc(S(=O)(=O)N4CCCC4)cc3)cs2)cc1C	KB-V1 cytotox 2.59µM, MCF10A rerep inconclusive, HT1080 IDH1KD tx inconclusive, KB-3-1 tox 7.31µM, HT1080NT lethal inconclusive
CC(=C/c1ccc(C(C)C)cc1)/C=N/NC(=O)c1ccncc1	MCF10A rerep 21µM
O=C(c1cccc(S(=O)(=O)N2CCCC2)c1)N1CCN(c2ccccc2F)CC1	KB-V1 cytotox 6.51µM
Cc1c(C(=O)NCCC#N)sc(=O)n1Cc1ccc(F)cc1	none (no result: MCF10A rerep, SW480 rereplic)
CCOC(=O)C1CCN(Cc2nc3ccccc3c(=O)n2-c2ccc(F)cc2)CC1	KB-V1 cytotox 4.11µM
